Screens as filed in PubChem BioAssay.
NS1 inh = qHTS Assay for Inhibitors of Influenza NS1 Protein Function; Potency, µM (top dose mostly 46.1 µM), for the others: at the top dose activity, positive = more growth; 270,000 compounds, 0.4% hits; also: actives are rising curves; nearly all actives have a fitted effect of over 50% in size
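Growth recovery, yeast-based: influenza A NS1 expressed in S. cerevisiae causes slow growth, and suppressors are detected by OD600. The parent strain without NS1 is used as positive control.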
SARS PLP yeast = qHTS of Yeast-based Assay for SARS-CoV PLP | S. cerevisiae expressing SARS-CoV PLpro, growth rescue | Potency, µM (highest dose often 32.9 µM), for the others: top-dose activity, positive = growth rescue, hits mostly activators | 330,000 compounds, 0.19% hits; also: 0% is about no effect; nearly all actives have a fitted effect of over 55% in size
Pf growth 96h = Primary qHTS for delayed death inhibitors of the malarial parasite plastid, 96 hour incubation; P. falciparum luciferase reporter growth, 96 h; Potency, µM (doses to about 28.7 µM), without a hit: top-dose activity change, negative = inhibition, hits mostly inhibitors; 320,000 compounds, 6.9% hits; active = well fitted inhibition curve with a large enough effect; inconclusive = small, poorly fitted or top-dose-only effect, or another doubt; inactive = no such curve, though single readings can be large or run the other way; also: % is scaled to controls: 0 for no effect and ±100 for the full control effect
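Luminescence readout: decreased luciferase signal marks inhibited growth of reporter-expressing P. falciparum in infected red cells (2% hematocrit, 0.05% parasitemia final), exposed to compound two generations (96 h, 37 C, 5% CO2).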
RE007 growth inh = qHTS Assay for Inhibitors of the HIV-1 protein Vpr | S. pombe RE007 Vpr strain, BacTiter-Glo ATP luminescence, 24 h | Potency, µM (series often up to 92.2 µM), for inactives: at the highest dose activity change, negative = less growth, usual class: inhibitors | 360,000 compounds, 0.21% hits; active = well fitted falling curve with a large enough effect; inconclusive = small, poorly fitted or top-dose-only effect; inactive = no such curve, though single readings can be large or run the other way; also: % is scaled to controls: 0 for no effect and ±100 for the full control effect; nearly all actives have a fitted effect of over 50% in size
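Fission yeast RE007 carrying one integrated HIV-1 vpr copy, seeded at OD 0.01 in PMG+AL medium with 23 nL pinned compound. Grown 24 h at 30 degrees; viability read by BacTiter-Glo luminescence after 5 min.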
Pf growth 48h = Primary qHTS for delayed death inhibitors of the malarial parasite plastid, 48 hour incubation. AID 504832, 2011. 310,000 compounds, 5.9% hits. P. falciparum luciferase growth in erythrocytes, 48 h. Potency, µM (doses to about 28.7 µM), for the others: at the highest dose activity change, negative = inhibition, actives largely listed as inhibitors; active = well fitted inhibition curve with a large enough effect; inconclusive = small, poorly fitted or top-dose-only effect, or another doubt; inactive = no such curve, though single readings can be large or run the other way; also: % is scaled to controls: 0 for no effect and ±100 for the full control effect
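Growth was read as firefly luciferase luminescence after a 48 h, 37 C, 5% CO2 exposure of compounds to reporter-bearing P. falciparum cultures (0.1% parasitemia, 2% hematocrit final) in Albumax-supplemented RPMI 1640.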
Active calls of the source: *; ? = inconclusive; . = no result given; ! = not active in a repeat. Rows were chosen to be rich in hits. Some 9.5% of all compounds tested hit in one or more screens of this group. Unless noted, calls follow the shape of the full dose curve. Potency is read from the fitted curve at half-maximal effect.

SMILES	NS1 inh	SARS PLP yeast	Pf growth 96h	RE007 growth inh	Pf growth 48h
COc1ccc(-n2nc3c(N4CCC(C(=O)NCc5ccccc5C)CC4)nnc(C)c3c2C)cc1	-2%	3%	?	7%	?
COc1ccc(Cn2ccnc2SCC(=O)Nc2ccc(F)cc2F)cc1	.	.	.	-8%	.
CCOc1cccc(C(=O)Nc2ccc(N3CCCC3)cc2)c1	-2%	1%	0%	11%	0%
O=C(NCCc1ccco1)C(=O)NCC1OCCCN1S(=O)(=O)c1ccccc1 (stereo not drawn)	14%	-3%	?	-24%	?
Cc1cc(C)n(-c2ccc(Cl)c(C(=O)Nc3ccc(-c4nnc5n4CCCCC5)cc3)n2)n1	-10%	0%	8.3µM*	-4%	?
Nc1c(C(=O)NCCN2CCOCC2)c2nc3ccccc3nc2n1CCc1ccccc1	-11%	-3%	-19%	14%	9.3µM*
C=CCNC(=O)c1c(N)n(CCN2CCOCC2)c2nc3ccccc3nc12	-4%	-2%	40%	9%	-15%
COc1ccc(S(=O)(=O)NCc2cccnc2)cc1NC(=O)c1ccc(Cl)cc1	.	-5%	?	10%	?
O=C(CSc1nnc(-c2ccco2)n1Cc1ccccc1)c1ccccc1	-24%	4%	?	6%	14%
CSc1nc2ccccc2n1CC(=O)Nc1c(C)cccc1C	13%	18%	7.4µM*	9%	2%
COc1ccc(Cl)cc1NC(=O)C1CCCN(S(C)(=O)=O)C1 (stereo not drawn)	11%	-3%	10%	1%	4%
COc1ccc(C(C)NC(=O)Nc2ccc(C(C)=O)cc2)cc1OC (stereo not drawn)	-2%	-4%	285%	1%	-8%
CN1CCN(C2CCN(c3ccc(Nc4nnc(Cl)c(Nc5ccccc5S(C)(=O)=O)n4)c(OC(CF)CF)c3)CC2)CC1	.	-4%	.	1%	.
CCc1nn(CC(=O)NC(C)CCc2ccccc2)c(=O)c2cc3occc3n12 (stereo not drawn)	10%	2%	-5%	-16%	16%
CCOC(=O)c1sc(N/N=C/c2cc(Br)c(O)c(OC)c2)nc1C	-8%	-27%	53%	3%	13µM*
CCCCCCn1c(NCC)nc2c1c(=O)n(C)c(=O)n2C	-11%	2%	?	-9%	3.3µM*
COc1cccc(NC(=S)N2CCN(S(=O)(=O)c3ccc(F)cc3)CC2)c1	-1%	2%	?	6%	1.9µM*
CCCCCNC(=O)c1c[nH]c2ccc(S(=O)(=O)N3CCC4(CC3)OCCO4)cc2c1=O	-10%	-13%	0%	4%	13µM*
CCOc1ccccc1NC(=O)CC1Nc2cc(C)c(C)cc2NC1=O (stereo not drawn)	7%	0%	?	16%	?
CCC1=[N+](CC(=O)c2ccc(C)cc2)CCn2c(C)ccc21	0%	0%	?	1%	3.3µM*
Cc1nn(C)c(C)c1CN(C(=O)C1CCC(=O)N(C2CCCCCC2)C1)C(C)C (stereo not drawn)	-4%	?	12µM*	9%	?
O=C(NCc1ccc(Cl)cc1)c1ccc2c(=O)n(CC3CCCO3)c(=S)[nH]c2c1 (stereo not drawn)	-5%	1%	12µM*	-19%	-29%
O=C(O)/C=C/C(=O)NCc1cn(-c2ccccc2)nc1-c1cccc(Br)c1	.	0%	?	-3%	-5%
CC/C(=N/OC(=O)c1cccc(C)c1)C(=O)c1cccs1	-4%	-3%	?	-6%	6%
O=C(Nc1nc(-c2ccccn2)cs1)c1cc2ccccc2o1	.	-30%	?	?	?
SMILES	NS1 inh	SARS PLP yeast	Pf growth 96h	RE007 growth inh	Pf growth 48h
N=C(N)SCc1ccc(Cl)c2ccccc12 (tested in a mixture with another compound)	-47%	.	.	.	.
Oc1ccc(C[C@H]2CNCCN2CCCCC2CCCCC2)cc1	.	1%	?	-7%	8.3µM*
Nc1nc2c(c(=O)[nH]1)CN(CCCN1CCOCC1)CN2	8%	.	.	.	.
CC(C)(C)C(CN1CCCC1)OC(=O)c1ccccc1 (stereo not drawn)	1%	0%	-74%	-11%	13%
CCC(=O)Nc1nc(C)c(-c2csc(Nc3ccc(C(=O)O)cc3)n2)s1	0%	0%	-47%	-13%	0%
COC(=O)c1cccc(C23CC4(C2)[C@H](CN(Cc2ccc(-c5ccccc5)cc2)[C@@H]4c2ccccc2)C3c2ccccc2)c1 (stereo partly drawn)	6%	2%	1.7µM*	3%	12µM*
CCOC1(C)OCC(=O)[C@]2(CCC3C4CCC5=CC(=O)C=CC5(C)C4C(=O)CC32C)O1 (stereo partly drawn)	-16%	27%	?	7%	10µM*
CCNc1nc(NC(C)C)nc(NC(C)(C)C)n1	-45%	-1%	?	3%	3.3µM*
CC1CCCC(C)N1C(=O)c1ccccc1Nc1ccc(SC(F)F)cc1 (stereo not drawn)	-58%	-42%	13µM*	17%	?
COc1ccccc1N1CCN(Cc2cc(C)c(C)cc2O)CC1	?	-4%	0.33µM*	-17%	.
CN(CC(=O)Nc1ccc(F)cc1)C(=O)CSc1nnc(Cc2ccccc2)o1	.	-1%	.	4%	.
CCC(=O)N1CCc2cc(S(=O)(=O)N3CCN(c4ccccc4)CC3)ccc21	14%	0%	?	13%	26%
Cc1ccc(N2CC(C(=O)N3CCN(Cc4ccc5c(c4)OCO5)CC3)CC2=O)cc1 (stereo not drawn)	-1%	0%	?	-3%	-5%
CCOC(=O)c1ccc(Nc2nc(C(=O)OCC)nc3ccccc23)cc1	-1%	7%	-15%	-17%	9.3µM*
COc1cccc(-n2c(C)nc3c(cnn3-c3ccc(C)cc3)c2=O)c1	-46%	-5%	?	12%	?
COc1ccc(C(=O)CSc2nc3[nH]ncc3c(=O)[nH]2)cc1	.	-1%	11%	2%	26%
CC12CN3CC(C)(CN(C1)C3c1ccc3c(c1)OCO3)C2=O (stereo not drawn)	-1%	2%	55%	-14%	6%
CN(C)c1ccc2nc3ccc(=[N+](C)C)cc-3sc2c1	.	-4%	0.0067µM*!	?	0.0067µM*
CCN1CCN(C(=O)c2ccc(CS(=O)(=O)Cc3ccccc3C)o2)CC1	-11%	?	?	-1%	31%
O=C(NCCc1c[nH]c2ccccc12)C(=O)NCC1OCCCN1S(=O)(=O)c1cc(F)ccc1F (stereo not drawn)	.	0%	3.3µM*	-2%	13µM*
Cc1ccc(OCC(=O)NNC(=S)NC(=O)C2CC2)c(C)c1	-105%	-20%	15µM*	.	?
O=C(/C=C/c1ccccc1)Nn1c(-c2cccs2)nc2ccccc2c1=O	15%	-12%	-5%	-16%	5%
CCOc1ccc(-c2c[n+]3c(n2-c2ccccc2)CCCCC3)cc1	11%	1%	0.93µM*	17%	1.2µM*
